This is an account of results in paper PMC9838217, “Structure of SALL4 zinc finger domain reveals link between AT-rich DNA binding and Okihiro syndrome”.

Holding throughout (assay): HT-SELEX; high values mean tight binding
Holding throughout (settings): protein: recombinant; vector His6-GST; dsDNA, one strand shown

In assay [1] the target is T1, SALL4 ZFC4 WT (HT-SELEX) (Mus musculus, UniProt Q8BX22 870-940).
T1 sequence: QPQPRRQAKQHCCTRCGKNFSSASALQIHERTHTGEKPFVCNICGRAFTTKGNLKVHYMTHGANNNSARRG
The gist of the method: (§1)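 Residues 870–940 of mouse SALL4, forming zinc finger cluster 4, were expressed recombinantly, purified, and 1 µg was incubated with library DNA (1.5 µg first cycle, 200 ng later) in 100 µl of 10 mM Tris–HCl pH 7.5, 50 mM NaCl, poly(dI-dC) and DTT for 10 min at room temperature. Washed Ni2+ bead-captured complexes were PCR-amplified and reselected for up to 6 cycles in triplicate, and the products were sequenced on MiSeq and scanned for 6-mers. Binding signal is the fold change in each canonical k-mer's read fraction compared with the initial random library.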

The target in assay [2] is T2, SALL4 ZFC4 R900W (HT-SELEX) (Mus musculus, UniProt Q8BX22 870-940, R900W).
T2 sequence: T1 sequence with R31W
Put shortly:
as §1

Assay [3] deals with T3, SALL4 ZFC4 G921D (HT-SELEX) (Mus musculus, UniProt Q8BX22 870-940, G921D).
T3 sequence: T1 sequence with G52D
Put shortly:
as §1

Positions count from the first letter of the chain named.

On to TTAAAA, for which the results for the binding signal in assay [1], in assay [2] and in assay [3] were 2.8 ± 0.232 fold-change vs cycle 0, 2.26 ± 0.146 fold-change vs cycle 0 and 1.97 ± 0.21 fold-change vs cycle 0, respectively.
The matching figures for ACTCCC: 0.553 ± 0.0252 fold-change vs cycle 0, 0.612 ± 0.0294 fold-change vs cycle 0 and 0.716 ± 0.0322 fold-change vs cycle 0.
For ACATCT, in that order: 1.34 ± 0.0364 fold-change vs cycle 0, 1.46 ± 0.0394 fold-change vs cycle 0 and 1.4 ± 0.0574 fold-change vs cycle 0.
ATGTCG: the binding signal in assay [1] worked out at 0.521 ± 0.0491 fold-change vs cycle 0; in assay [2], 0.603 ± 0.00997 fold-change vs cycle 0; in assay [3] it was 0.73 ± 0.0508 fold-change vs cycle 0.
The matching figures for ATAAAG: 2.23 ± 0.104 fold-change vs cycle 0, 2.12 ± 0.11 fold-change vs cycle 0 and 1.79 ± 0.17 fold-change vs cycle 0.
Take CCATTC: the binding signal in assay [1] turned out to be 0.803 ± 0.0377 fold-change vs cycle 0; in assay [2] it was 0.923 ± 0.0207 fold-change vs cycle 0; in assay [3] it was 0.938 ± 0.0225 fold-change vs cycle 0.
With ATTTCA, the binding signal stood at 2.56 ± 0.117 fold-change vs cycle 0 in assay [1], 1.87 ± 0.0758 fold-change vs cycle 0 in assay [2] and 1.7 ± 0.117 fold-change vs cycle 0 in assay [3].
The matching figures for CATCGA: 0.706 ± 0.0155 fold-change vs cycle 0, 0.749 ± 0.0387 fold-change vs cycle 0 and 0.854 ± 0.0254 fold-change vs cycle 0.
For GACTTA, in that order: 1.27 ± 0.0397 fold-change vs cycle 0, 1.4 ± 0.0678 fold-change vs cycle 0 and 1.33 ± 0.102 fold-change vs cycle 0.
Take ACCAAA: the binding signal in assay [1] came out at 1.09 ± 0.0301 fold-change vs cycle 0; in assay [2] it was 1.17 ± 0.0218 fold-change vs cycle 0; in assay [3], 1.18 ± 0.044 fold-change vs cycle 0.
For TAGGCA, in that order: 0.578 ± 0.0216 fold-change vs cycle 0, 0.648 ± 0.0255 fold-change vs cycle 0 and 0.751 ± 0.038 fold-change vs cycle 0.
As to AAACAG, the values for the binding signal in assay [1], in assay [2] and in assay [3] were 1.101 ± 0.00341 fold-change vs cycle 0, 1.27 ± 0.0528 fold-change vs cycle 0 and 1.23 ± 0.0148 fold-change vs cycle 0, respectively.
Take AAAAGT: the binding signal in assay [1] was determined as 1.71 ± 0.0529 fold-change vs cycle 0; in assay [2] it was 1.76 ± 0.0934 fold-change vs cycle 0; in assay [3] it was 1.58 ± 0.113 fold-change vs cycle 0.
As to AAACAC, the binding signal in assay [1] was 1.06 ± 0.0292 fold-change vs cycle 0; in assay [2], 1.16 ± 0.0244 fold-change vs cycle 0; in assay [3], 1.189 ± 0.0109 fold-change vs cycle 0.
The matching figures for AATAGA: 2.12 ± 0.0946 fold-change vs cycle 0, 2.06 ± 0.0912 fold-change vs cycle 0 and 1.79 ± 0.161 fold-change vs cycle 0.
For ATTATA, in that order: 4.99 ± 0.594 fold-change vs cycle 0, 2.65 ± 0.265 fold-change vs cycle 0 and 2.25 ± 0.311 fold-change vs cycle 0.
The matching figures for ACGAGG: 0.436 ± 0.0164 fold-change vs cycle 0, 0.534 ± 0.018 fold-change vs cycle 0 and 0.618 ± 0.0579 fold-change vs cycle 0.
Regarding CATAAG, the binding signal worked out at 1.63 ± 0.0634 fold-change vs cycle 0 in assay [1], 1.59 ± 0.055 fold-change vs cycle 0 in assay [2] and 1.45 ± 0.0676 fold-change vs cycle 0 in assay [3].
As for CCCTCC, the binding signal in assay [1] stood at 0.318 ± 0.0193 fold-change vs cycle 0; in assay [2], 0.362 ± 0.0224 fold-change vs cycle 0; in assay [3] it was 0.457 ± 0.0716 fold-change vs cycle 0.
For ATCAAT, in that order: 2.28 ± 0.171 fold-change vs cycle 0, 2.07 ± 0.0713 fold-change vs cycle 0 and 1.9 ± 0.133 fold-change vs cycle 0.
Regarding CCCAAA, the binding signal amounted to 0.588 ± 0.013 fold-change vs cycle 0 in assay [1], 0.653 ± 0.0116 fold-change vs cycle 0 in assay [2] and 0.729 ± 0.0699 fold-change vs cycle 0 in assay [3].
The matching figures for ACCAGA: 0.795 ± 0.0237 fold-change vs cycle 0, 0.921 ± 0.0435 fold-change vs cycle 0 and 0.947 ± 0.0126 fold-change vs cycle 0.
The matching figures for ATGTTC: 1.28 ± 0.0355 fold-change vs cycle 0, 1.37 ± 0.0462 fold-change vs cycle 0 and 1.36 ± 0.0792 fold-change vs cycle 0.
